Bioassay records: PubChem BioAssay, several laboratories
The list is not random: actives were taken first. Their share in the collection is about 2.6%.
MLLE-PAM2 inh = blocks PAM2 peptide binding to the PABP1 MLLE domain; GST-MLLE / FITC-PAM2 fluorescence polarization; inhibition, % at 20 µM; 0.36% of 360,000 active; in the data active = inhibition above about 35%, passing the limit was not always enough;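 also: plate controls were DMSO wells with GST-MLLE for no effect and wells lacking GST-MLLE protein for full effect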
PHOSPHO1 inh = PHOSPHO1 (human) inhibition | Q8TCT1 | recombinant PHOSPHO1, absorbance phosphatase assay | inhibition, % at 13.3 µM | 1.1% of 290,000 active | AID 1565; in the data active = inhibition above about 60%
eIF4H FP inh = inhibitors of RNA binding by human eIF4H | Q15056 | eIF4H fluorescence polarization binding assay | inhibition, % at 35 µM | 0.94% of 290,000 active | AID 2012;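 also: calls also rest on retests at 20 µM and on dose response follow-up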
ABCB6 inh MLPCN = blocks the human ABCB6 transporter; Q9NP58; K562-ABCB6 porphyrin accumulation, flow cytometry, 1 h; hits give low values; 0.19% of 360,000 active; fluorescence ratio to DMSO, % at 10 µM; AID 602162;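 active = fluorescence ratio to DMSO below 75%, the collection mean minus 3 SD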;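 also: signal is porphyrin accumulated inside mitochondria; 100% equals median channel fluorescence of DMSO control wells; lower ratio means ABCB6 inhibition with less porphyrin fluorescence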
Target sequence (Q9NP58 whole entry, looked up): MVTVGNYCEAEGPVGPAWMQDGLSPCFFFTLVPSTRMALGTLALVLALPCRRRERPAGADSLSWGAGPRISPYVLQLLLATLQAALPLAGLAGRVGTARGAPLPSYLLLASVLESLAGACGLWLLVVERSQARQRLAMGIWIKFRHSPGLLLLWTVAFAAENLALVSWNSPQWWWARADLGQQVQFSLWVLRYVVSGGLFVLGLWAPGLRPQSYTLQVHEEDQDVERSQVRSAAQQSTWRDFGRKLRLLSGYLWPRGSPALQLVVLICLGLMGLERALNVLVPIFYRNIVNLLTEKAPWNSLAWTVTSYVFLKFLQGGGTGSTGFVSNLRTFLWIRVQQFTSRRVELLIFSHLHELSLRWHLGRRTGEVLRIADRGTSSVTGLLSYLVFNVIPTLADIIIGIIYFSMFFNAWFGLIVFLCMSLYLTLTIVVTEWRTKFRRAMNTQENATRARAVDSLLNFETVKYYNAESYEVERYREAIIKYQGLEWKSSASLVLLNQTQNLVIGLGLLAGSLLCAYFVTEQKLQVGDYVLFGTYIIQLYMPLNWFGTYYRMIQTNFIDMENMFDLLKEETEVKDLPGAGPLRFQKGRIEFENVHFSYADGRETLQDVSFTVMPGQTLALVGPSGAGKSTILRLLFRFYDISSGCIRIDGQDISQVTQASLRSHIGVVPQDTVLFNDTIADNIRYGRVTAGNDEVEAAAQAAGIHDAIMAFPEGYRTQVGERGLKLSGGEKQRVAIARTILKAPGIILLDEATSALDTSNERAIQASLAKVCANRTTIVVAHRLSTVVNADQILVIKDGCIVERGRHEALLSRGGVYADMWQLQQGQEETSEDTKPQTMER
PABP polyA inh = blocks human PABP binding to poly(A) RNA | P11940 | fluorescence polarization | calls only at 35 µM | 1% of 290,000 active;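 also: calls also rest on retests at 20 µM and on dose response follow-up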
AI-2 QS modul = modulators of Vibrio harveyi AI-2 quorum sensing system; 0.4% of 300,000 active; AID 2094; Vibrio harveyi JMH597 AI-2 luminescence/OD600 ratio, 9 h; hits give low values; strain lacks LuxN and CqsS sensors; 0 = neutral-control median; activity change, % at 7.5 µM; in the data active = activity change below about -75%, passing the limit was not always enough;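 also: luminescence divided by OD600 gain over 9 h not by final OD600 alone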
ABCB6 inh CP1 = human ABCB6 transporter inhibition; shares compounds with ABCB6 inh MLPCN; K562-ABCB6 porphyrin accumulation, flow cytometry, 1 h; hits give low values; ratio response (% of DMSO), % at 10 µM; 700 tested, under 10 active;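 active = repeat-averaged ratio response below 75% of DMSO, the collection mean minus 3 SD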;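 also: median porphyrin fluorescence at 575 nm with 488 nm excitation from mitochondria; lower ratio means less porphyrin signal so ABCB6 inhibition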
The depositor's hits bear a star; i = inactive; x = not tested or not shown. Unless noted, no rule for the calls is given here.

SMILES	MLLE-PAM2 inh	PHOSPHO1 inh	eIF4H FP inh	ABCB6 inh MLPCN	PABP polyA inh	AI-2 QS modul	ABCB6 inh CP1
O=C(NCC(F)(F)F)c1cc2c(c(-c3cccc(-c4ccccc4F)c3)n1)[C@@H](CCO)N(C(=O)CC1CC1)C2	x	x	x	98	x	x	x
CC(C)c1nnc(NC(=O)c2nc(S(=O)(=O)Cc3ccccc3F)ncc2Cl)s1	x	17	-16	x	i	-6	x
COc1ccc(OC)c(CCNC(=O)C(C)n2nc(C)c3c(C)n(-c4ccc(C)cc4)nc3c2=O)c1 (centres undefined)	-11	41	x	88	x	3	x
CCOC(=O)C1(C(F)(F)F)N=C(C(F)(F)F)Nc2ccc(F)cc21 (centres undefined)	-11	18	-7	59*	i	6	103
CC(=O)c1cccc(NC(=O)c2ccc3c(Cl)c4c(nc3c2)CCCC4)c1	-1	-10	-9	73*	i	22	102
COc1ccc(Cc2c(-c3ccc(F)cc3)nc3ccc(Cl)cn23)c(C)c1	-39	x	x	106	x	x	x
Cc1cc(NS(=O)(=O)c2ccc(NC(=O)COc3ccccc3Cl)cc2)no1	2	32	-5	99	i	-23	x
CSc1ccc(CN2C(=O)C(F)(F)Oc3c(C(C)=O)cccc32)cc1	-29	x	x	74*	x	x	101
COc1ccc(-n2nc(C(=O)NCC3CCCO3)c3ccccc3c2=O)cc1 (centres undefined)	3	-88	-10	16*	i	-5	99
CNC(=O)OC1CC2CC1[C@H]1CCCCN1C2=O (some centres undefined)	x	x	x	94	x	x	x
CC(C)C[C@H](NC(=O)Nc1ccccc1F)C(=O)O	6	-3	2	45*	i	7	98
CCN(C)C1CN(Cc2cn(Cc3ccc(Cl)cc3)nn2)S(=O)(=O)C1 (centres undefined)	x	x	x	100	x	x	x
CCOC(=O)COn1c(=O)c(-c2ccc(F)cc2)[n+]([O-])c2ccccc21	-13	31	-8	97	i	12	x
COC(CNC(=O)c1cnn2c(C)c(Cc3ccccc3)c(C)nc12)OC	-10	21	4	92	i	15	96
COC(=O)c1cc(=O)nc(NN=Cc2ccco2)s1	3	x	x	100	x	x	x
Cc1ccc(F)c(S(=O)(=O)NC(=O)C2(C)CCN2C(=O)Cc2cccc3ccccc23)c1 (centres undefined)	-3	x	x	85	x	x	97
CC(C)(CNC(=O)c1ccc(S(=O)(=O)Nc2cccc(C(F)(F)F)c2)cc1)N1CCOCC1	-4	x	x	72*	x	x	102
COc1ccc(C2CC=C(C(C)=O)CN2S(=O)(=O)c2ccccc2)cc1 (centres undefined)	6	x	x	100	x	x	x
Cc1nc2c(C(=O)N3CCOCC3)cnn2c(C)c1Cc1cccc(Cl)c1	x	15	-4	x	i	0	98
CC1(C(=O)NS(=O)(=O)c2cccs2)CCN1C(=O)C1(c2ccc(Cl)cc2)CCC1 (centres undefined)	-1	x	x	95	x	x	100
O=C(c1ccc(COc2ccc(Cl)cc2)o1)N1N=C(C(F)F)CC1(O)C(F)F (centres undefined)	5	-5	4	95	i	19	101
COC(=O)[C@H](CCSC)NC(=O)Nc1ccc(C)c(C)c1	4	-5	2	69*	i	27	101
CC(C)CC(=O)Nc1nc(=S)ss1	10	10	1	98	i	63	x
O=C(O)c1ccc(-n2c(-c3ccccc3)n[nH]c2=S)cc1	11	-16	-3	97	i	27	x
CC1C(=O)Nc2ccccc2N1C(=O)C1CC1 (centres undefined)	5	5	0	72*	i	10	100
O=S(=O)(c1ccc2nc(-c3ccccc3)[nH]c2c1)N1CCN(c2cccc(Cl)c2)CC1	12	-5	-3	58*	i	16	101
Cc1ccc(S(=O)(=O)N(C)c2ccc3c(c2)C(=O)c2ccccc2-3)cc1	-6	x	x	111	x	x	x
